According to the supplement of paper PMC7411054:
Structures can show the parent of a compound that is named as a salt.

Key:
Test in all cases: phenotypically active (imaging signature differs from DMSO and reproducible) at any of 0.3-9 uM (binary (1 = active, 0 = inactive)); higher = active
Conditions in all cases: treatment time: 24 h
A549-ACTB-RAB5A = test system: A549-ACTB-RAB5A
Procedure, shortened: (§1)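 After 24 h at 0.3, 1, 3 or 9 µM, with four wells per treatment, fifteen gene-edited A549, HepG2 and WPMY1 reporter lines carrying BFP, GFP and RFP/FusionRed were imaged live. Each well's live-cell features were expressed relative to solvent control wells. Deviation required ≥3 of 4 wells past the 95th percentile of control Euclidean distances, and reproducibility a median replicate Pearson correlation over the 95th percentile of non-replicates. Phenotypic activity rested on both.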

A549-CANX-COX4 = test system: A549-CANX-COX4
Procedure, shortened: as §1

A549-GM130-SQSTM1 = test system: A549-GM130-SQSTM1
Procedure, shortened: as §1

A549-TP53BP1-CLTA = test system: A549-TP53BP1-CLTA
Procedure, shortened: as §1

A549-TUBA1B-RELA = test system: A549-TUBA1B-RELA
Procedure, shortened: as §1

HepG2-ACTB-RAB5A = test system: HepG2-ACTB-RAB5A
Procedure, shortened: as §1

HepG2-CANX-COX4 = test system: HepG2-CANX-COX4
Procedure, shortened: as §1

HepG2-GM130-SQSTM1 = test system: HepG2-GM130-SQSTM1
Procedure, shortened: as §1

HepG2-TP53BP1-CLTA = test system: HepG2-TP53BP1-CLTA
Procedure, shortened: as §1

HepG2-TUBA1B-RELA = test system: HepG2-TUBA1B-RELA
Procedure, shortened: as §1

WPMY1-ACTB-RAB5A = test system: WPMY1-ACTB-RAB5A
Procedure, shortened: as §1

WPMY1-CANX-COX4 = test system: WPMY1-CANX-COX4
Procedure, shortened: as §1

WPMY1-GM130-SQSTM1 = test system: WPMY1-GM130-SQSTM1
Procedure, shortened: as §1

WPMY1-TP53BP1-CLTA = test system: WPMY1-TP53BP1-CLTA
Procedure, shortened: as §1

WPMY1-TUBA1B-RELA = test system: WPMY1-TUBA1B-RELA
Procedure, shortened: as §1

Measured: phenotypically active

C/C=C1\CN2CC[C@]34c5cc(OC)ccc5N5C(=O)C(O)OC[C@@H]([C@H]53)[C@H]1C[C@H]24 (stereo not given in full) [10-Methoxy-o-demethyltsilanine]
inactive: A549-ACTB-RAB5A 0 | A549-CANX-COX4 0 | A549-GM130-SQSTM1 0 | A549-TP53BP1-CLTA 0 | A549-TUBA1B-RELA 0 | HepG2-ACTB-RAB5A 0 | HepG2-CANX-COX4 0 | HepG2-GM130-SQSTM1 0 | HepG2-TP53BP1-CLTA 0 | HepG2-TUBA1B-RELA 0 | WPMY1-ACTB-RAB5A 0 | WPMY1-CANX-COX4 0 | WPMY1-GM130-SQSTM1 0 | WPMY1-TP53BP1-CLTA 0 | WPMY1-TUBA1B-RELA 0

CCN(C)C(=O)Oc1cccc([C@H](C)N(C)C)c1 [rivastigmine]
inactive: A549-ACTB-RAB5A 0 | A549-CANX-COX4 0 | A549-GM130-SQSTM1 0 | A549-TP53BP1-CLTA 0 | A549-TUBA1B-RELA 0 | HepG2-ACTB-RAB5A 0 | HepG2-CANX-COX4 0 | HepG2-GM130-SQSTM1 0 | HepG2-TP53BP1-CLTA 0 | HepG2-TUBA1B-RELA 0 | WPMY1-ACTB-RAB5A 0 | WPMY1-CANX-COX4 0 | WPMY1-GM130-SQSTM1 0 | WPMY1-TP53BP1-CLTA 0 | WPMY1-TUBA1B-RELA 0

O=c1cccc2n1C[C@H]1CNC[C@H]2C1 [Cytisine nitrate hydrate]
inactive: A549-ACTB-RAB5A 0 | A549-CANX-COX4 0 | A549-GM130-SQSTM1 0 | A549-TP53BP1-CLTA 0 | A549-TUBA1B-RELA 0 | HepG2-ACTB-RAB5A 0 | HepG2-CANX-COX4 0 | HepG2-GM130-SQSTM1 0 | HepG2-TP53BP1-CLTA 0 | HepG2-TUBA1B-RELA 0 | WPMY1-ACTB-RAB5A 0 | WPMY1-CANX-COX4 0 | WPMY1-GM130-SQSTM1 0 | WPMY1-TP53BP1-CLTA 0 | WPMY1-TUBA1B-RELA 0

CN1C(CC(O)c2ccccc2)CCCC1CC(O)c1ccccc1 (stereo not given) [Lobelanidine hydrochloride]
inactive: A549-ACTB-RAB5A 0 | A549-CANX-COX4 0 | A549-GM130-SQSTM1 0 | A549-TP53BP1-CLTA 0 | A549-TUBA1B-RELA 0 | HepG2-ACTB-RAB5A 0 | HepG2-CANX-COX4 0 | HepG2-GM130-SQSTM1 0 | HepG2-TP53BP1-CLTA 0 | HepG2-TUBA1B-RELA 0 | WPMY1-ACTB-RAB5A 0 | WPMY1-CANX-COX4 0 | WPMY1-GM130-SQSTM1 0 | WPMY1-TP53BP1-CLTA 0 | WPMY1-TUBA1B-RELA 0

OCC[N+]12CN3CN(CN(C3)C1)C2
inactive: A549-ACTB-RAB5A 0 | A549-CANX-COX4 0 | A549-GM130-SQSTM1 0 | A549-TP53BP1-CLTA 0 | A549-TUBA1B-RELA 0 | HepG2-ACTB-RAB5A 0 | HepG2-CANX-COX4 0 | HepG2-GM130-SQSTM1 0 | HepG2-TP53BP1-CLTA 0 | HepG2-TUBA1B-RELA 0 | WPMY1-ACTB-RAB5A 0 | WPMY1-CANX-COX4 0 | WPMY1-GM130-SQSTM1 0 | WPMY1-TP53BP1-CLTA 0 | WPMY1-TUBA1B-RELA 0

CC[N+](CC)(CCCNC1=CC(=O)C(NCCC[N+](CC)(CC)Cc2ccccc2)=CC1=O)Cc1ccccc1 [Benzoquinonium dibromide]
inactive: A549-ACTB-RAB5A 0 | A549-CANX-COX4 0 | A549-GM130-SQSTM1 0 | A549-TP53BP1-CLTA 0 | A549-TUBA1B-RELA 0 | HepG2-ACTB-RAB5A 0 | HepG2-CANX-COX4 0 | HepG2-GM130-SQSTM1 0 | HepG2-TP53BP1-CLTA 0 | HepG2-TUBA1B-RELA 0 | WPMY1-ACTB-RAB5A 0 | WPMY1-CANX-COX4 0 | WPMY1-GM130-SQSTM1 0 | WPMY1-TP53BP1-CLTA 0 | WPMY1-TUBA1B-RELA 0

O=C(O)CC[N+](=O)[O-] [3-Nitropropionic acid]
inactive: A549-ACTB-RAB5A 0 | A549-CANX-COX4 0 | A549-GM130-SQSTM1 0 | A549-TP53BP1-CLTA 0 | A549-TUBA1B-RELA 0 | HepG2-ACTB-RAB5A 0 | HepG2-CANX-COX4 0 | HepG2-GM130-SQSTM1 0 | HepG2-TP53BP1-CLTA 0 | HepG2-TUBA1B-RELA 0 | WPMY1-ACTB-RAB5A 0 | WPMY1-CANX-COX4 0 | WPMY1-GM130-SQSTM1 0 | WPMY1-TP53BP1-CLTA 0 | WPMY1-TUBA1B-RELA 0

COc1ccc2c(c1O)-c1c(OC)c(OC)cc3c1[C@H](C2)N(C)CC3 [Isocorydine (+)]
inactive: A549-ACTB-RAB5A 0 | A549-CANX-COX4 0 | A549-GM130-SQSTM1 0 | A549-TP53BP1-CLTA 0 | A549-TUBA1B-RELA 0 | HepG2-ACTB-RAB5A 0 | HepG2-CANX-COX4 0 | HepG2-GM130-SQSTM1 0 | HepG2-TP53BP1-CLTA 0 | HepG2-TUBA1B-RELA 0 | WPMY1-ACTB-RAB5A 0 | WPMY1-CANX-COX4 0 | WPMY1-GM130-SQSTM1 0 | WPMY1-TP53BP1-CLTA 0 | WPMY1-TUBA1B-RELA 0

C[C@]12Cc3cn[nH]c3C[C@@H]1CC[C@@H]1[C@@H]2CC[C@@]2(C)[C@H]1CC[C@]2(C)O [stanozolol]
inactive: A549-ACTB-RAB5A 0 | A549-CANX-COX4 0 | A549-GM130-SQSTM1 0 | A549-TP53BP1-CLTA 0 | A549-TUBA1B-RELA 0 | HepG2-ACTB-RAB5A 0 | HepG2-CANX-COX4 0 | HepG2-GM130-SQSTM1 0 | HepG2-TP53BP1-CLTA 0 | HepG2-TUBA1B-RELA 0 | WPMY1-ACTB-RAB5A 0 | WPMY1-CANX-COX4 0 | WPMY1-GM130-SQSTM1 0 | WPMY1-TP53BP1-CLTA 0 | WPMY1-TUBA1B-RELA 0

CC(C)[C@H]1C(=O)O[C@@H]2CCN3CC=C(COC(=O)[C@](C)(O)[C@@]1(C)O)[C@H]23 [Trichodesmine]
inactive: A549-ACTB-RAB5A 0 | A549-CANX-COX4 0 | A549-GM130-SQSTM1 0 | A549-TP53BP1-CLTA 0 | A549-TUBA1B-RELA 0 | HepG2-ACTB-RAB5A 0 | HepG2-CANX-COX4 0 | HepG2-GM130-SQSTM1 0 | HepG2-TP53BP1-CLTA 0 | HepG2-TUBA1B-RELA 0 | WPMY1-ACTB-RAB5A 0 | WPMY1-CANX-COX4 0 | WPMY1-GM130-SQSTM1 0 | WPMY1-TP53BP1-CLTA 0 | WPMY1-TUBA1B-RELA 0
